In PubChem BioAssay AID1053126 (Broad Institute, 2014):
Measured potencies and affinities stand elsewhere. Unmarked numbers belong to inactive results.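 Rule for the calls: active = cell killing with a fitted half-effect concentration at or below twice the top valid dose; inconclusive = flat curve with 30 to 70 percent drop, or poor fit; inactive = the rest.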

Assay: viability loss in HEK293T kidney cells – cell-based, ATP luminescence, cherry-pick, set 6, cytotoxicity control, dose response (AID 1053126);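 note: 0% = neutral control wells and -100% = mitoxantrone 10 µM positive control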
Conditions: CellTiter-Glo ATP luminescence, 72 h; series mostly up to 26 µM; activity change, negative = cytotoxicity: at the top concentration

Row | Compound | activity change, negative = cytotoxicity [%]
1 | Cc1ccc(O)c(NC(=S)NC(=O)COc2ccc(Br)cc2)c1 | 17.8
2 | CCc1nnc(NC(=O)c2ccc(-c3ccccc3F)o2)s1 | -0.088
3 | COc1ccc(C(=O)c2sc3nc(-c4ccc(OC)cc4)ccc3c2N)cc1 | 36.5
4 | O=C(O)c1[nH]c2ccccc2c1C(c1cc(Br)ccc1O)c1c(C(=O)O)[nH]c2ccccc12 | 25.2
5 | COc1cccc(N2CCN(C(=O)C3CCCN(S(=O)(=O)c4cnc[nH]4)C3)CC2)c1 (configuration not stated) | 34.1
6 | Cc1ccc2nc3c(cc(S(=O)(=O)c4ccccc4)c(=N)n3Cc3ccco3)c(=O)n2c1 | -15.9
7 | CCOCCCNc1nc2nc3ccc(C)cn3c(=O)c2cc1C(=O)NCC1CCCO1 (configuration not stated) | -3.04
8 | CC(=O)c1cccc(-c2ccnc3c2CC(C(=O)NCc2ccc(F)c(F)c2)O3)c1 (configuration not stated) | -11.2
9 | N#CC1=C(N)OC2=C(C(=O)CCC2)C1c1cc2c(cc1Br)OCO2 (configuration not stated) | -8
10 | Cc1c(Nc2c3ccccc3nc3ccccc23)c(=O)n(-c2ccccc2)n1C | -5.14
11 | Cc1noc(C)c1S(=O)(=O)N(CC(=O)N1CCCCCC1)c1ccc(C(C)C)cc1 | -16.6
12 | COc1ccc(S(=O)(=O)Cc2ccc(C(=O)N3CCN(Cc4ccccc4)CC3)o2)cc1 | 43.5
13 | O=c1oc2cc(O)ccc2cc1S(=O)(=O)c1ccccc1 | -5.95
14 | COc1cc(C(=O)NCCCNc2nc3c(C)cc(C)cc3cc2C#N)cc(OC)c1OC | 7.6
15 | CCCN1CCc2c(sc(NC(=O)C3CCN(S(=O)(=O)c4cccs4)CC3)c2C(N)=O)C1 | -19.9
16 | O=C(Nc1ccc(-c2ccco2)cc1)C1CCCN(Cc2ccco2)C1 (configuration not stated) | -13.4
17 | CCOc1ccc2nc(NCCCNS(=O)(=O)c3ccc(C)cc3)c(C#N)cc2c1 | 31.9
18 | Cn1cc(C(c2ccccc2OCC(=O)O)c2cn(C)c3ccccc23)c2ccccc21 | -5.72
19 | CCCn1c(=N)c(S(=O)(=O)c2ccccc2)cc2c(=O)n3ccccc3nc21 | -5.16

Row | Compound | activity change, negative = cytotoxicity [%]
20 | CCOC(=O)c1cc2c(=O)n3ccccc3nc2n(C(C)C)c1=NC(=O)c1ccco1 | -13.2
21 | CCCCN1C=C(C(=O)OC)C(c2ccccc2Cl)C(C(=O)OC)=C1 | -13.7
22 | CCc1nc2ccc(C(=O)NCCc3c[nH]c4ccccc34)cn2c1N(C=O)CCC(C)C | -10.7
23 | O=C1c2ccccc2S(=O)(=O)c2cc(N3CCC(C(=O)N4CCCCC4)CC3)ccc21 | -19.3
24 | CCN(CC)Cc1c(O)c(Cl)cc2c(C)cc(=O)oc12 | -0.263
25 | COc1ccc(C2C3=C(CC(C)(C)CC3=O)N(C)C3=C2C(=O)CC(C)(C)C3)cc1 | -3.74
26 | Cc1ccc2c(c1)N(C(=O)CCC(=O)NCCCN1CCOCC1)CC(C)O2 (configuration not stated) | -8.52
27 | Cc1c(C=O)c2ccccn2c1C(=O)c1cccs1 | -6.91
28 | O=C(O)c1cccc(NC(=O)c2cn(-c3ccccc3)nc2-c2cccc(Br)c2)c1 | -12.8
29 | CN1CCc2c(sc(NC(=O)C3CCCCC3)c2C(N)=O)C1 | -9.23
30 | COc1ccc(CCNC(=O)c2cc(S(=O)(=O)N3CCCCC3)c[nH]2)cc1OC | 15.3
31 | COc1ccc(C(=O)Oc2cc(N)n(S(=O)(=O)c3ccccc3)n2)cc1 | 8.42
32 | NC(=O)c1c(NC(=O)Cc2ccccc2)sc2c1CCN(Cc1ccccc1)C2 | -10.5
33 | N#C/C(=C\c1ccc(N2CCOCC2)o1)C(=O)NCCc1ccccc1 | -16.7
34 | O=C(NCc1ccc(F)cc1)C1CCCN1C(=O)Nc1cccc(F)c1 (configuration not stated) | 1.02
35 | Cc1noc(C)c1-c1ccc(C(=O)NCCc2ccccc2)c2occc12 | -10.6
36 | C[C@H](NC(=O)c1nc[nH]c1C(=O)N[C@@H](Cc1ccccc1)C(=O)OC(C)(C)C)C(=O)OCc1ccccc1 | 12
37 | CN1CCc2c(sc(NC(=O)Cc3ccccc3)c2C#N)C1 | -7.9
